Screens (PubChem)
BLM helicase inh – Bloom syndrome helicase (human) inhibition; Potency, µM (series often up to 56.1 µM), usual class: inhibitors; 350,000 tested, 0.2% active; P54132; recombinant BLM DNA unwinding, fluorescence dequenching; also: nearly all actives have a fitted effect of over 35% in size
RECQ1 inh – RECQ1 (human) helicase inhibition; P46063; RECQ1 DNA unwinding, red fluorescence kinetic read; Potency, µM (titrated, usually from 57.3 µM), hits mostly inhibitors; 240,000 tested, 0.54% active; also: nearly all actives have a fitted effect of over 30% in size
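50 nM RECQ1T1 preincubated 15 min with compound in Tris pH 8.0 buffer with MgCl2, DTT, Tween-20 and 2.5 ug/ml poly(dI-dC); started with 200 nM TAMRA/BHQ-2 forked duplex and 2 mM ATP. Unwinding read as fluorescence (525/598 nm), two reads 2 h apart.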
RGS4 inh – human RGS4 inhibition. Transcreener GDP fluorescence polarization, RGS4-accelerated GTP hydrolysis. AID 504845. Potency, µM (highest dose often 114 µM), most hits filed as inhibitors. P49798. 390,000 tested, 0.039% active; also: nearly all actives have a fitted effect of over 75% in size
Target sequence (P49798 whole entry, looked up): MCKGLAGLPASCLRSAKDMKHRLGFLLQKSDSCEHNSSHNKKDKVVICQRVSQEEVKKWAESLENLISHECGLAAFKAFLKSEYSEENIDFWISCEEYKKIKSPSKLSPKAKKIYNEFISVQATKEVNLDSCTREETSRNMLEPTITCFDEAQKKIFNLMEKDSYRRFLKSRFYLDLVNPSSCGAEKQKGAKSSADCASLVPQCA
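MLSMR compounds (23 nl, pin-transferred) preincubated 10 min at room temperature with a 500nM (2x) first reagent, then RGS4 at 900nM (2x) plus Transcreener GDP mix added; fluorescence polarization (620/688 nm) read before and after 90 min at 30 °C.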
TDP1 block – TDP1 (human) enzyme inhibition; AID 485290; recombinant TDP1, AlphaScreen DNA substrate cleavage; Q9NUW8; Potency, µM (titrated, usually from 130 µM), actives largely listed as inhibitors; 350,000 tested, 0.28% active; also: nearly all actives have a fitted effect of over 40% in size
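Compounds were preincubated with Tdp1 (1 nM final) for 15 min at room temperature before substrate (15 nM final) started a 5 min reaction; beads (10 ug/ml final) were then added for 10 min before AlphaScreen detection.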
KAT2A inh – GCN5L2 (KAT2A) acetyltransferase inhibition. 390,000 tested, 0.21% active. GCN5L2 HAT assay, ThioGlo1 CoA-SH fluorescence. Q92830. Potency, µM (doses to about 58.9 µM), actives largely listed as inhibitors. AID 504327
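Enzyme at 20nM final was mixed with library compounds for 15 min at room temperature. Peptide H3(1-25) at 75uM, acetyl-CoA at 70uM and ThioGlo1 at 50uM were then added. Plates were read immediately and after 20 min (Ex340nm/Em540nm).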
APE1 inh – inhibitors of human APE1 endonuclease. P27695. recombinant APE1, TAMRA/BHQ-2 abasic DNA cleavage fluorescence. Potency, µM (titrated, usually from 65.8 µM), hits mostly inhibitors. 350,000 tested, 0.35% active. AID 2517; also: nearly all actives have a fitted effect of over 55% in size
Target sequence (P27695 whole entry, looked up): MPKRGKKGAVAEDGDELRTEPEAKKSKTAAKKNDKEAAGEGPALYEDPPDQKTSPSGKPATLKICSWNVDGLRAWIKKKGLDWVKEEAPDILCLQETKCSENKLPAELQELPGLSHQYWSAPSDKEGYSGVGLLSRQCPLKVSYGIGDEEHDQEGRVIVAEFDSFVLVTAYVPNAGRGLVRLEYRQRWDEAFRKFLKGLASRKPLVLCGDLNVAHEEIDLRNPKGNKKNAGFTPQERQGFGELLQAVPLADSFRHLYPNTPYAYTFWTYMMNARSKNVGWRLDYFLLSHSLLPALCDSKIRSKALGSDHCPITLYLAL
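Substrate: short duplex with […] THF abasic site, 5'-TAMRA and 3'-BHQ-2, 50 nM final. APE1 at 0.75 nM, preincubated 15 min RT with compound. Fluorescence increase from first to third read measured activity.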
Hits are given with their value; 0 = inactive; ? = inconclusive; - = no result shown; ! = a repeat was not active. The list is not random: actives were taken first. Their share in the collection is about 0.87%. Calls follow the shape of the dose curve; as a rule, active = well fitted curve in the direction sought with a large enough effect; inconclusive = small, poorly fitted or top-dose-only effect, or another doubt; inactive = no such curve, though single readings can be large; an effect the other way counts as inactive or inconclusive.

SMILES	BLM helicase inh	RECQ1 inh	RGS4 inh	TDP1 block	KAT2A inh	APE1 inh
Nc1ccccc1N=c1ssnc1Cl	0	0	?	0	28.2µM	0
CNc1ccc([N+](=O)[O-])cc1	-	11.2µM	0	0	0	0
Cc1ccc(C(=O)OCC(=O)c2ccc(CC(=O)N3CCOCC3)s2)c(C)c1	-	-	0	50.1µM	?	?
O=C(CNC(=O)C1CCCCC1)OC(C(=O)Nc1cc(C(F)(F)F)ccc1Cl)c1ccccc1 (stereo not drawn)	-	-	-	0	-	-
CCCCN(CCCC)Cc1ccc(C(=O)NNC(=O)Nc2ccccc2)o1	0	0	0	0	0	0
CCCCCCCCc1ccc(-c2ccc(C(=O)O)cc2)cc1	0	0	21.2µM	0	20µM	0
O=C(N/N=C/c1cc(Br)c(Br)o1)c1cc2ccccc2o1	0	-	0	50.1µM	0	?
COc1cccc(N2C(=O)c3ccccc3C2=O)c1	-	-	-	0	-	-
O=C(CCCN1C(=O)/C(=C\c2ccco2)SC1=S)Nc1ccc(O)cc1C(=O)O	0	-	?	0	10µM	?
CC[Si](CC)(CC)O[C@H]([C@@H](C)COCOC)[C@@H](C)COCc1ccc(OC)cc1	0	0	0	0	-	0
COc1cc(-c2coc3cc(OC)c(OC)c(OC)c3c2=O)cc(OC)c1OC	0	0	-	0	0	0
Cc1cc(-c2ccc(N=Nc3cc(S(=O)(=O)O)c4ccccc4c3N)c(C)c2)ccc1N=Nc1cc(S(=O)(=O)O)c2ccccc2c1N	-	12.6µM	-	0	-	25.1µM
C=CC(=O)c1ccc(CCCCCC)cc1	0	0	2.67µM	0	0	0
CCCCC/C(C=O)=C/c1ccccc1	0	-	-	0	0	-
NCC(O)c1ccc(O)c(O)c1 (stereo not drawn)	?	0	0	?	0	0.355µM
N#Cc1c(-c2ccc(F)cc2)no[n+]1[O-]	-	-	-	-	-	0
COc1ccc(OC2=NS(=O)(=O)c3ccccc32)cc1	-	-	-	0	-	-
Cc1noc(C)c1-c1nccc(NCc2ccccc2)n1	0	0	-	-	0	0
COc1ccc(NC(=O)c2cc3c(C)nn(-c4ccccc4)c3s2)c(OC)c1	0	-	0	-	0	-
Cn1c(=O)c(C(=O)COC(=O)c2cc(-c3ccco3)nc3ccccc23)c(N)n(Cc2ccccc2)c1=O	?	31.6µM	-	0	?	?
CN(Cc1nccs1)c1ncnc2ccc(-c3ccc4c(c3)OCO4)cc12	-	-	-	0	-	-
Cc1cc(Cl)ccc1N=c1ssnc1Cl	0	0	?	0	28.2µM	0
O=C(Cc1nnc(CNC(=O)c2ccccc2)o1)Nc1cc(C(F)(F)F)ccc1Cl	-	-	-	0	-	-
CN=c1scc(-c2cccs2)n1/N=C/c1ccc(O)c(O)c1O	0	6.31µM	?	0	0	6.31µM
Cn1c(=O)c2c(SCC(=O)N3CCN(c4ccccc4)CC3)nc(C3CC3)nc2n(C)c1=O	0	17.8µM	0	-	0	0
SMILES	BLM helicase inh	RECQ1 inh	RGS4 inh	TDP1 block	KAT2A inh	APE1 inh
C=CCn1c(COc2ccc(F)cc2)nnc1SCC(=O)NC1CCCC1	-	-	0	-	0	0
Cc1ccc(S(=O)(=O)CC(=O)c2ccccc2)cc1	0	?	0	0	0	0
CCCCCCCCCCCCCCCCCCc1ccc(C(=O)/C=C\C(=O)O)cc1	0	0	0	?	2.82µM	?
O=C(N/N=C\c1ccc(-c2ccccc2[N+](=O)[O-])o1)C1COc2cc3ccccc3cc2O1 (stereo not drawn)	0	0	0	0	22.4µM	0
Cc1ccc(NS(=O)(=O)c2cc3c(cc2Cl)NC(=O)C3)cc1C	-	-	-	0	-	-
C=C[C@@]1(C)CC(=O)[C@]2(O)[C@@]3(C)[C@H](O)CCC(C)(C)[C@@H]3[C@H](O)[C@H](OC(C)=O)[C@@]2(C)O1	0	0	-	0	0	0
CCn1c(SCC(=O)c2cc(C)n(-c3ccc(C(=O)OC)cc3)c2C)nnc1-c1cccnc1	0	0	?	0	0	0
Cc1cccc(Nc2nnc(-c3ccc(C)c(S(=O)(=O)N4CCN(C)CC4)c3)c3ccccc23)c1	0	-	0	-	0	-
CN(C)[C@@H]1C(=O)C(C(=O)NCN2CCCC2)=C(O)[C@@]2(O)C(=O)C3=C(O)c4c(O)cccc4[C@@](C)(O)C3C[C@@H]12 (stereo partly drawn)	-	-	-	-	-	7.94µM
COc1ccc2c(c1)CC[C@@H]1[C@@H]2CC[C@]2(C)[C@@H](NCCCCCCN3C(=O)C=CC3=O)CC[C@@H]12	-	0	-	0	0	0
CN(C)c1ccc(O)c2c1C[C@H]1C[C@H]3[C@H](N(C)C)C(=O)C(C(N)=O)=C(O)[C@@]3(O)C(=O)C1=C2O	-	-	-	-	-	12.6µM!
CC(=O)OCC(NC(=O)C1CCCN1C(=O)OC(C)(C)C)C1OC(n2ccc(=O)[nH]c2=O)C(OC(C)=O)C1OC(C)=O (stereo not drawn)	0	0	0	0	-	0
O=C(N/N=C/c1ccc([N+](=O)[O-])s1)c1cccc(Br)c1	0	0	0	0	0	22.4µM
CCOc1ccccc1Nc1nnc(SCC(=O)Nc2ccc3[nH]c(=O)[nH]c3c2)s1	0	0	0	0	0	0
Cc1ccc(NS(=O)(=O)c2ccc3c(c2)CC(=O)N3)c(C)c1	0	-	0	-	25.1µM	0
O=C(COC(=O)Cc1ccc(Cl)cc1)NCc1ccco1	-	-	0	11.2µM	0	?
CCCCN(C(=O)c1cccc(-n2cccc2)c1)c1c(N)n(Cc2ccccc2)c(=O)[nH]c1=O	-	-	-	-	0	2.67µM
Cc1ccc(C(=O)N/N=C/c2ccc([N+](=O)[O-])s2)cc1	0	0	0	?	0	?
CCOC(=O)c1nn(-c2ccc(C)cc2)c(=O)cc1OCC(=O)Nc1ccc(OC)cc1	-	-	0	44.7µM	0	0
CCCCCCCCOc1ccc(C(=O)O)cc1	-	0	0	0	0	0
Cc1c([N+](=O)[O-])cc(N2C(=O)C=CC2=O)cc1[N+](=O)[O-]	-	-	0	-	-	-
CCc1ccc(S(=O)(=O)/N=C2\C=CC(=O)c3ccccc32)cc1	0	0	-	0	0	0
CN(C)C1C(=O)C(C(N)=O)C(=O)C2(O)C(=O)C3C(=O)c4c(O)ccc(Cl)c4C(O)C3CC12 (stereo not drawn)	0	0	-	-	0	?
O=C(NCCc1nc2ccccc2n1CCCOc1ccc2ccccc2c1)C1CCCCC1	-	-	0	0	-	-
Cc1ccc(NC(=O)CN2C(=O)N/C(=C\c3cccn3-c3ccc([S+](N)(=O)[O-])cc3)C2=O)cc1	-	-	-	-	-	0
O=C1c2ccccc2C(=O)N1c1cc(=O)c2ccccc2[nH]1	-	-	-	0	-	-
CC(CS(=O)(=O)c1ccc2c(c1)NC(=O)CS2)C(=O)NCc1ccccc1Cl (stereo not drawn)	0	-	0	8.91µM	0	?
CSc1nc(N)c2ncn([C@@H]3O[C@H](COP(=O)(O)OP(=O)(O)O)C(O)[C@H]3O)c2n1 (stereo partly drawn)	-	-	0.532µM	-	0	-
Cc1ccc(N=c2ssnc2Cl)cc1	0	0	?	0	20µM	0
C[C@@H]1C(NC(=O)c2ccccc2)CC2CC1C2(C)C (stereo partly drawn)	0	-	0	10µM	0	0
